TTR transcr act: TTR transcription activators in neuroblastoma reporter cells, primary screen, cell-based, luminescence, SH-SY5Y, TTR promoter Gaussia luciferase | 100% = recombinant luciferase protein wells | 1.3% of 92,000 active | activation, % at 16.7 µM;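 active = activation above the mean of all tested compounds plus 3 SD, cut at about 9.5% in these data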;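 note: cells exposed to compounds for one day before reading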
TTR inh HuH7: TTR promoter reporter inhibitors in hepatoma cells, counter-screen for TTR transcription activator project, cell-based, luminescence, HuH7 hepatoma; shares compounds with TTR transcr act; HuH7 TTR promoter-Gaussia luciferase reporter; inhibition, % at 16.7 µM; 4% of 1,100 active; AID 1117279, 2014;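 active = average inhibition above the solvent-only control wells' mean plus 3 SD, cut at about 15% in these data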;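 note: inhibitors lower well luminescence so higher value means more inhibition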
TTR up confirm: TTR transcription activators, retest, confirmation, cell-based, luminescence, SH-SY5Y, triplicate. 1,100 tested, under 10 active. activation, % at 16.7 µM. shares compounds with TTR transcr act. SHSY5Y TTR promoter Gaussia luciferase; 100% = purified Lucia enzyme wells, no cells;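 active = mean activation above a set limit taken from the earlier primary screen, cut at about 11% in these data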
Hits are given with their value; – = inactive. The sample as a whole holds a higher share of hits than the screen did.

SMILES | TTR transcr act | others
CC(C)Cn1c(=O)cc(N2CCN(c3cccc(C(F)(F)F)c3)CC2)[nH]c1=O | –
COc1cc(OC)c(NC(=O)c2cccc(F)c2)cc1Cl | –
Nc1nonc1C(=O)NCCNc1ccc([N+](=O)[O-])cc1 | –
COc1ccc(NC(=O)C(c2ccccc2)c2ccccc2)c(OC)c1 | –
Cc1cccc(NC(=O)CNC(=O)CN2C(=O)NC(C)(CCC(C)C)C2=O)c1C (stereo not given) | –
COC(=O)c1cn(-c2ccccc2)nc1-c1ccc(OC)cc1 | –
CCOC(=O)N1CCN(c2cc(=O)n(-c3ccccc3C)c(=O)[nH]2)CC1 | –
CCc1ccccc1NC(=O)C1CCCN(c2ncccn2)C1 (stereo not given) | 12 | TTR inh HuH7=–;TTR up confirm=–
O=C(Nc1ccc(F)cc1)C1CCN(C(=O)NCc2ccccc2)CC1 | –
COC(=O)[C@]12C[C@H](CC(=O)NCc3cccs3)C(=O)N(CCC3=CCCCC3)C1=C[C@H](C1CCCC1)O[C@@H]2C | –
COCCn1c(SCC(=O)NC(C)c2ccccc2)nc2ccccc21 (stereo not given) | –
CCOc1c2ccc(C(=O)NCCc3ccc(C)cc3)cc2nn1CC | –
CCCS(=O)(=O)c1ccc(COC(=O)Cc2ccc([N+](=O)[O-])cc2)cc1 | –
O=C(CSc1nnc(-c2cccs2)o1)NCc1ccco1 | 13 | TTR inh HuH7=–;TTR up confirm=–
CCN(CC)CCOc1ccc(C=NNc2nc3c([nH]2)c(=O)n(C)c(=O)n3C)cc1 | –
CCOc1ccc(N2C(=O)CC(Sc3nc(C)cc(C)c3C#N)C2=O)cc1 (stereo not given) | –
O=C(NC1CCCc2c1cnn2-c1ccc(F)cc1F)c1ccccc1 (stereo not given) | –
O=C(O)CCc1ccccc1OC(=O)c1ccccc1 | –
O=C(OCc1ccccc1)N1CCN(C(c2ccnc3ccccc23)c2nnnn2-c2ccc3c(c2)OCCO3)CC1 (stereo not given) | –
O=C(Cc1ccccc1)NN1C(=O)C2C(C1=O)C1C=CC2C12CC2 (stereo not given) | –
CCOc1ccc(Oc2nc(NCC(C)C)nc(OC)n2)nn1 | –
Cc1cccc(C(=O)NC2CCN(C(=O)Nc3ccc(F)cc3)CC2)c1 | –
CC(C)(C)S(=O)N1Cc2cc(C(=O)NCC(F)(F)F)nc(-c3cccc(-c4cccc(F)c4)c3)c2[C@H]1CCO (stereo not given in full) | –
CCOc1cc2c(C)cc(=O)oc2cc1Cl | –
CCNC(=O)COC(=O)c1cc(=O)[nH]c2ccccc12 | –
SMILES | TTR transcr act | others
CCc1c(C(=O)C(C)O)c2n3c1CCC[C@@H]3CC2 (stereo not given in full) | –
N#CCCN(Cc1cccnc1)C(=S)NC1CC2C=CC1C2 (stereo not given) | 10.3 | TTR inh HuH7=–;TTR up confirm=–
CC(C)NC(=S)NC(=O)/C=C/c1cccc2ccccc12 | 17 | TTR inh HuH7=–;TTR up confirm=–
COc1ccccc1NC(=O)Cc1csc(NC(=O)c2ccccc2)n1 | –
S=c1[nH]nc(CSc2nc3ccccc3s2)o1 | 14 | TTR inh HuH7=–;TTR up confirm=–
O=C(CNC1CCCC1)Nc1cc(Cl)ccc1[N+](=O)[O-] | –
O=C(O)CNC(=O)C1(N2C(=O)c3ccccc3C2=O)CCCC1 | –
Cc1cc(C)n(CC(=O)Nc2ccccc2)n1 | –
Cc1ccc2nc(SCC(=O)NC3CC3)[nH]c2c1 | –
OCC[C@@H]1C[C@H](O)[C@@H](O)[C@@]2(OCc3ccc4ccccc4c32)O1 | –
COc1ccc(OCC(=O)NNC(=O)C(=O)Nc2cc(OC)ccc2OC)cc1 | –
CC1CCN(C(=O)CSc2nnc(-c3cccs3)o2)CC1 | –
O=S(=O)(Nc1ccc2c(c1)OCO2)c1ccccc1 | –
CCCCCCCCN1C(=O)[C@H](CC(=O)NCCc2ccccc2OC)C[C@@]2(C(=O)OCC)CCCC=C12 | –
CCOc1ncccc1C(=O)Nc1ccccc1N1CCOCC1 | –
Fc1cccc(Oc2nc3ccccc3n3cccc23)c1 | –
Cc1ccc(CN2CCCCC(NC(=O)Nc3ccccc3F)C2=O)cc1 (stereo not given) | –
CC(=O)N(C)c1ccc(N=Nc2c(C)[nH]n(-c3ccccc3)c2=O)cc1 | 11 | TTR inh HuH7=–;TTR up confirm=–
CCOC(=O)c1c(C)n(C)c2ccc(OCC(O)CNC(CC)CO)cc12 (stereo not given) | 14 | TTR inh HuH7=–;TTR up confirm=–
CC(C)(C)S(=O)N1Cc2cc(=O)n(Cc3ccccc3)cc2[C@H]1CCO (stereo not given in full) | 11 | TTR inh HuH7=–;TTR up confirm=–
CC(C)OC(=O)CSc1nc2ncc(Cl)cc2[nH]1 | –
COC(=O)[C@]12C[C@H](CC(=O)N3CCCC3)C(=O)N(Cc3cccc4ccccc34)C1=C[C@H](COCc1ccccc1)O[C@@H]2C | –
C[C@H]1[C@H](N(C)C)CC[C@@]23CCCN2C(=O)CCC[C@@H]13 | –
Cc1cccc(S(=O)(=O)NC(=O)C2(C)CCN2C(=O)Cc2cccs2)c1 (stereo not given) | –
Cc1sc2ncnc(Nc3ccc(N4CCOCC4)cc3)c2c1-c1ccccc1 | –
SMILES | TTR transcr act | others
CC1CCC(=O)N(CCOc2ccccc2)CC1 (stereo not given) | –
Cc1c(C2(O)CCCCC2)[nH]c2ncccc12 | 11 | TTR inh HuH7=–;TTR up confirm=–
CS/C(=C\[N+](=O)[O-])Nc1ccc(OC(F)(F)F)cc1 | –
O=C(NNC1CC(=O)N(c2ccc(Cl)cc2)C1=O)c1ccccn1 (stereo not given) | –
CCN1C[C@@H]2[C@@H]3C(=O)N(C)C(=O)[C@@H]3[C@](Cc3ccccc3)(C(=O)OC)N2C1=NCc1ccccc1 | –
CC(/C=N\NC(=O)Cn1cncn1)=C/c1ccc(C(C)C)cc1 | –
COc1ccc2c(c1)OCC(O)(c1ccccc1)C2=O (stereo not given) | 37.7 | TTR inh HuH7=–;TTR up confirm=–
CCC(=O)Nc1cnc(NC(=O)c2cccc(F)c2)cc1C | –
O=C1C2C3C=CC(CC3)C2C(=O)N1c1ccc(Cl)cc1Cl (stereo not given) | –
COc1ccc2cc(-c3cn(C(=O)N(c4ccccc4)c4ccccc4)nn3)ccc2c1 | –
CCOC(=O)c1sc(N)nc1C(F)(F)F | –
O=C(O)CCc1nn2c3ccccc3nc2n(CCN2CCCCC2)c1=O | –
Cc1cc(C)nc(NS(=O)(=O)c2ccc(NC(=O)C3CC3)cc2)n1 | 24.3 | TTR inh HuH7=–;TTR up confirm=–
[O-]/C(=C(\C(=S)Nc1ccc(SC(F)F)cc1)[n+]1ccccc1)c1cc(Cl)ccc1Cl | 22.3 | TTR inh HuH7=20.5;TTR up confirm=–
Nc1nc2ncccc2cc1C(=O)c1c[nH]c2ccccc12 | –
Cc1cc(C)c(OCC(=O)Nc2ccccc2N2CCOCC2)c(C)c1 | –
CN(C)CCNC(=O)CNC(=S)N(Cc1ccccc1)Cc1cccnc1 | –
O=C(COC(=O)/C=C/c1ccc(F)cc1)NC1CCCCCC1 | 10.0 | TTR inh HuH7=–;TTR up confirm=–
O=C(NNC(=O)c1cccc(Br)c1)C(=O)N1CCCCC1 | 9.9 | TTR inh HuH7=–;TTR up confirm=–
Cc1ccsc1C(=O)N1CCC1(C)C(=O)NS(=O)(=O)c1cccc(F)c1 (stereo not given) | –
CC(C)NC(=O)C1(N2C(=O)c3ccccc3C2=O)CCCC1 | –
